Assay [1] in a line: qHTS assay for small molecules that induce genotoxicity in human embryonic kidney cells expressing luciferase-tagged ATAD5 (AID 651632). Note: nearly all actives have a fitted effect of over 15% in size. The essentials:
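HEK293T cells carrying a luciferase reporter tagged to ATAD5 were exposed to compound or DMSO vehicle for 16 hr at 37C, 5% CO2. Amplite was added, and after 30 min at room temperature luciferase activity was read as a marker of ATAD5 induction.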
On the technique in general: qHTS replaces the single test concentration by a dilution series.

Assay [2] is described as follows: qHTS assay for small molecule agonists of the p53 signaling pathway - cell viability (AID 651633; calls by dose curve; note: nearly all actives have a fitted effect of over 30% in size; note: potency is the fitted concentration of half-maximal effect). The essentials:
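Viability counter-read: CellTiter-Glo luminescence (30 min, room temperature) in the same p53RE-bla plates. These plates had been exposed to compounds for 16 h at 37 C.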

Assay [3] can be described thus: qHTS assay for small molecules that induce genotoxicity in human embryonic kidney cells expressing luciferase-tagged ATAD5 - cell viability (AID 651634; calls by dose curve; note: nearly all actives have a fitted effect of over 25% in size; note: potency is the fitted concentration of half-maximal effect). The essentials: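 HEK293T cells expressing luciferase-tagged ATAD5 were exposed to compound or DMSO for 15.5 hr at 37C, 5% CO2. Viability was then read as live-cell protease activity by CellTiter-Fluor fluorescence after 30 min at 37C.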

Assay [4] in a line: qHTS assay for small molecule disruptors of the mitochondrial membrane potential - cell viability (AID 720634; calls by dose curve; note: nearly all actives have a fitted effect of over 20% in size; note: potency is the fitted concentration of half-maximal effect). The essentials:
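HepG2 cells seeded overnight at 37 C, then exposed to compound or DMSO for 1 hr at 37 C, 5% CO2. m-MPI dye added, then CellTiter-Glo for 30 min at room temperature; viability read as ATP luminescence.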

Assay [5] in a line: qHTS assay for small molecule disruptors of the mitochondrial membrane potential (AID 720635). Note: potency is the fitted concentration of half-maximal effect. The essentials: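 Mitochondrial membrane potential tracked with Mito-MPS dye, red aggregates (ex 540/em 590 nm) against green monomers (ex 490/em 535 nm). Compound treatment 1 hr at 37C, dye 30 min in HepG2.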
A short description of assay [6]: qHTS assay to test for compound auto fluorescence at 590 nm (red) in HepG2 cells (AID 720674). The essentials:
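Red autofluorescence (Ex/Em 540/590 nm, Rose Bengal sodium equivalents) was measured in HepG2 cells, 2,000 per well in MEM plus 10% FBS, plated overnight at 37 C. Readings were taken 1 hr after adding 23 nL compound or DMSO, at 37 C and 5% CO2.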

The nature of assay [7]: qHTS assay to test for compound auto fluorescence at 535 nm (green) in HepG2 cells (AID 720675).
Assay [8] in a line: qHTS assay to test for compound auto fluorescence at 460 nm (blue) in HEK293 cells (AID 720678). The essentials: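 Blue read-out at excitation 405 nm and emission 460 nm follows overnight compound exposure of HEK293 cells at 37C in 5% CO2. Activity is given as auto fluorescence equivalency to triamterene.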
Assay [9] is described as follows: qHTS assay to test for compound auto fluorescence at 535 nm (green) in HEK293 cells (AID 720680).
The nature of assay [10]: qHTS assay to test for compound auto fluorescence at 460 nm (blue) in HEK293 cell free culture (AID 720681). The essentials: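 Blue fluorescence (Ex 405/Em 460 nm, triamterene-equivalent) was read immediately after pin transfer of compound or DMSO into medium (DMEM, 10% FBS) without cells.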
Assay [11] can be described thus: qHTS assay to test for compound auto fluorescence at 535 nm (green) in HEK293 cell free culture (AID 720682). The essentials: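 Intrinsic compound fluorescence is measured in culture medium containing 10% FBS, with excitation at 485 nm and detection at 535 nm, referenced to fluorescein.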
Assay [12] in a line: qHTS assay to test for compound auto fluorescence at 590 nm (red) in HEK293 cell free culture (AID 720683). The essentials: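 Red-channel autofluorescence of compounds in culture medium (DMEM, 10% FBS), no cells, measured at 540/590 nm. Rose Bengal sodium is the reference fluorophore for equivalence.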
Assay [13] in a line: qHTS assay to test for compound auto fluorescence at 460 nm (blue) in HepG2 cell free culture (AID 720685). The essentials: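 Compound (23 nL) or DMSO pinned into cell-free MEM with 10% FBS; blue fluorescence read at 405/460 nm excitation/emission, expressed as auto-fluorescence equivalency to triamterene.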
A short description of assay [14]: qHTS assay to test for compound auto fluorescence at 535 nm (green) in HepG2 cell free culture (AID 720686).
Assay [15] is described as follows: qHTS assay to test for compound auto fluorescence at 460 nm (blue) in HepG2 cells (AID 720687). The essentials: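 Blue-channel autofluorescence (Ex/Em 405/460 nm, triamterene-equivalent) was measured after 1 hr compound exposure at 37 C, 5% CO2. Cells were HepG2, plated overnight at 37 C in MEM plus 10% FBS.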
Assay [16] deals with Glucocorticoid receptor (Homo sapiens) (UniProt P04150). Briefly: qHTS assay to identify small molecule antagonists of the glucocorticoid receptor (GR) signaling pathway (AID 720692; active = well fitted inhibition curve with a large enough effect in the signal ratio in the repeat runs, not every such curve was filed as active; the % refers to the signal ratio; note: potency is the fitted concentration of half-maximal effect). The essentials: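 GR-bla HeLa cells (beta-lactamase reporter under glucocorticoid response element) were pre-plated 4 h at 37 C, treated with compounds plus 5 nM dexamethasone (final) for 18 h, then read by LiveBLAzer B/G FRET fluorescence after 2 h.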

The nature of assay [17]: qHTS assay to test for compound auto fluorescence at 590 nm (red) in HEK293 cells (AID 720679). The essentials:
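Red channel, Ex/Em 540/590nm; signal expressed as equivalency to Rose Bengal sodium. HEK293, 2,000 cells/well, 10% dialyzed FBS; 23 nL compound pinned after 4-5 hr attachment; overnight 37C/5% CO2 before reading.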

A short description of assay [18]: qHTS assay to test for compound auto fluorescence at 590 nm (red) in HepG2 cell free culture (AID 720684). The essentials: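 Plate contents were MEM with 10% FBS plus test compound or DMSO, no cells. Fluorescence was recorded with 540 nm excitation and 590 nm emission.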
Assay [19] has as its target Glucocorticoid receptor (Homo sapiens) (UniProt P04150). Briefly: qHTS assay to identify small molecule agonists of the glucocorticoid receptor (GR) signaling pathway (AID 720691; active = well fitted activation curve with a large enough effect in the signal ratio in the repeat runs, not every such curve was filed as active; the % refers to the signal ratio; note: potency is the fitted concentration of half-maximal effect). The note with it: GR-bla HeLa, beta-lactamase reporter ratio, 18 h; activation: at 62.4 µM (top of the series). The essentials: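 GR-bla HeLa cells (beta-lactamase reporter under glucocorticoid response element) were plated 4 h at 37 C/5% CO2, given compounds in DMSO, and incubated 18 h at 37 C. LiveBLAzer B/G FRET substrate was added for 2 h at room temperature, then fluorescence intensity read.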

A short description of assay [20]: qHTS assay for small molecule agonists of the p53 signaling pathway (AID 651631; calls by dose curve; note: potency is the fitted concentration of half-maximal effect; nearly all actives have a fitted effect of over 15% in size). The essentials:
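Fluorescence intensity from cleaved LiveBLAzer B/G substrate (2 h, room temperature) served as the signal. Beforehand, HCT-116 reporter cells bearing p53 response elements were treated 16 h at 37 °C with DMSO-dissolved compounds.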

Several values for one entry are separate records, joined by “and”; a condition that tells them apart may be missing. Equal values may be shown once. Records with an inconclusive call do not appear. Where a structure was tested more than once in an assay, its records may differ in their call. Activity calls are given as the source filed them. Unless noted, calls come from the whole dose curve; as a rule, active = well fitted curve in the direction sought with a large enough effect in the repeat runs; inconclusive = weak or mixed curves; inactive = no such curve, though single readings can be large; an effect the other way counts as inactive or inconclusive.

Glucocorticoid receptor (Homo sapiens), sequence (P04150 whole entry, looked up): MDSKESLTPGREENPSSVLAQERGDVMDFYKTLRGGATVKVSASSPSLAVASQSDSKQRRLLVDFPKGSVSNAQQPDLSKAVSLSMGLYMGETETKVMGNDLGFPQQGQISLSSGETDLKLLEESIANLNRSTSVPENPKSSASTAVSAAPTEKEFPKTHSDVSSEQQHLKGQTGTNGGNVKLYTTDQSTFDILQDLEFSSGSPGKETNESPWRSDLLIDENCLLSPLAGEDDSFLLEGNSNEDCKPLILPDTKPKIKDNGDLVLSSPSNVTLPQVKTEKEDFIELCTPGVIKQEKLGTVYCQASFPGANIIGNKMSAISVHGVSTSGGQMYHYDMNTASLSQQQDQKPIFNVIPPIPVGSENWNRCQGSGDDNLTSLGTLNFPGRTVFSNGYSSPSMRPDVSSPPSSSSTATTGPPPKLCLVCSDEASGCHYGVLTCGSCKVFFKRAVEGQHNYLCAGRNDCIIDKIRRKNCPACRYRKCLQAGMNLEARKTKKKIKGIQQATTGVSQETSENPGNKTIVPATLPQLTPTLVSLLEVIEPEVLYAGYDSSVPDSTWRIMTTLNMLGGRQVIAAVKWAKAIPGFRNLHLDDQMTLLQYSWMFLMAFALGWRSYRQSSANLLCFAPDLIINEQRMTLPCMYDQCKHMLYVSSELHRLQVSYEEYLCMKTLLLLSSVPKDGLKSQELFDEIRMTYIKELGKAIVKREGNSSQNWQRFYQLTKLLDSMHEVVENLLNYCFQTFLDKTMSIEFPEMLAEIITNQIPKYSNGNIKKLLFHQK

As for `CC(C)N(C(=O)CCl)c1ccccc1`, the Potency result in assay [1], in assay [4], in assay [5], in assay [7], in [8] and in assay [10] was “inactive” throughout. Moreover, the Potency result in assay [13], in assay [14] and in assay [15] was “inactive” in each case. In addition, the Potency result was “inactive and 30.6 µM (active)” in assay [2]; 27.3 µM (active) and 38.6 µM (active) in assay [3]; 24.5 µM (active) in assay [16]. Also, the result in [6], in [9], in [11] and in assay [12] was inactive.
With `CC(Cc1ccc(OCC(=O)O)cc1)NCC(O)c1csc(C(F)(F)F)n1` (stereo unspecified), the Potency entry in assay [1], in [2], in assay [3], in assay [4], in assay [5] and in [7] was “inactive” in each case. For the same molecule, the Potency result in assay [8], in [10], in assay [13], in assay [14], in [15] and in assay [19] was “inactive” throughout. In addition, the Potency result in assay [16] was “inactive”. In addition, the outcome in assay [6], in assay [17], in assay [9], in assay [12] and in assay [18] was inactive.
In the case of `CC1(C)[C@H](/C=C2\CCSC2=O)[C@@H]1C(=O)OCc1coc(Cc2ccccc2)c1`, the Potency entry in assay [1], in assay [2], in [3], in assay [7], in assay [8] and in assay [10] was “inactive” each time. Moreover, the Potency result in assay [13], in assay [14] and in [15] was “inactive” throughout. For the same molecule, the Potency is 9.69 µM (active) in assay [4] and 21.7 µM (active) in assay [5]. Further, the call in [6], in assay [17], in assay [9], in [11], in assay [12] and in assay [18] was inactive.
As to `CNC(=O)O/N=C(\C)C(C)S(C)(=O)=O` (stereo unspecified), the Potency entry in assay [1], in assay [2], in assay [3], in [4], in [7] and in [8] was “inactive” each time. Moreover, the Potency entry in assay [10], in [13], in assay [14], in assay [15], in assay [19] and in assay [16] was “inactive” throughout. Besides, the molecule was classed as inactive in assay [6], in [17], in assay [9], in assay [11], in assay [12] and in [18].
As for `c1csc(-c2ccc(-c3cccs3)s2)c1`, the values for the Potency in assay [20], in [5] and in assay [19] were 34.4 µM (active), 61.1 µM (active) and 49 µM (active), respectively. The Potency result in assay [2], in assay [3], in assay [7], in assay [8], in [10] and in assay [14] was “inactive” each time. In addition, the call in assay [6], in assay [9], in assay [11], in assay [12] and in [18] was inactive.
On to `ClC1=C(Cl)[C@]2(Cl)[C@H]3[C@H]([C@@H]4C=C[C@H]3C4)[C@@]1(Cl)C2(Cl)Cl`, for which the Potency entry in assay [1], in assay [3], in assay [4], in assay [7], in assay [8] and in [10] was “inactive” throughout. Further, the Potency entry in [13], in assay [14] and in assay [15] was “inactive” throughout. Also, the Potency in assay [2] was 30.6 µM (active) and 61.1 µM (active); in assay [5], 30.6 µM (active) and 17.2 µM (active). Besides, the result in [17], in [9], in [11] and in assay [18] was inactive.
Regarding `CCN(CC)CCc1c[nH]c2ccccc12`, the Potency result in assay [1], in [2], in [3], in assay [4], in assay [5] and in assay [7] was “inactive” in each case. For the same molecule, the Potency result in assay [8], in assay [10], in [13], in assay [14], in assay [15] and in [16] was “inactive” in each case. Also, the call in assay [6], in [17], in [9], in assay [11] and in [12] was inactive.
Take `CCCCc1ccccc1`: the Potency result in assay [1], in assay [2], in assay [3], in [4], in [5] and in assay [7] was “inactive” in each case. Also, the Potency entry in [10], in assay [13], in assay [14], in assay [15] and in [16] was “inactive” throughout. For the same molecule, the call in assay [9], in [11], in assay [12] and in assay [18] was inactive.
Regarding `[O-][Cl+3]([O-])([O-])O`, the Potency result in [1], in assay [2], in assay [3], in assay [4], in assay [7] and in assay [8] was “inactive” throughout. For the same molecule, the Potency result in [10], in [13], in assay [14] and in [15] was “inactive” in each case. For the same molecule, the molecule was called inactive in [6], in assay [17], in [9], in assay [11], in assay [12] and in assay [18].

These data come from PubChem BioAssay (Tox21).
